CHX counter: counter-screen for Shiga toxin inhibitors: cycloheximide protein synthesis inhibition | cell reporter, cycloheximide protein synthesis inhibition counterscreen | max response, % | 12% of 300,000 active; in the data active means max response mostly above about 13%, no sharp cut-off; inactive means mostly below about 14%; further: read at 38.3 µM for the half of the compounds with a filed dose
SARS PLpro yeast: SARS-CoV PLP inhibition in yeast. S. cerevisiae expressing SARS-CoV PLpro, growth rescue. Potency, µM (highest dose often 32.9 µM), usual class: activators. 0.19% of 330,000 active; further: nearly all actives have a fitted effect of over 55% in size
NS1 inh: inhibitors of influenza NS1 protein function | Potency, µM (doses to about 46.1 µM) | 0.4% of 270,000 active | AID 2326; further: actives are rising curves; nearly all actives have a fitted effect of over 50% in size
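S. cerevisiae expressing influenza A NS1, grown in glucose, washed, then diluted 1:100 into pH 6.0 -URA galactose medium with 23 nl compound. Growth recovery read as OD600; NS1-free strain serves as control.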
Shiga toxin inh: blocks Shiga toxin action in Vero cells; Vero cells, Shiga toxin protein synthesis inhibition reporter; inhibition, % at 38.7 µM; 9.2% of 290,000 active; in the data active means inhibition mostly above about 28%, no sharp cut-off; inactive means mostly below about 43%
A number is an active result; . = inactive; ? = inconclusive; / = no result shown; + = active, no number. The list is not random: actives were taken first. Their share in the collection is about 12%. Unless noted, the call rests on the fitted dose curve.

SMILES	CHX counter	SARS PLpro yeast	NS1 inh	Shiga toxin inh
C=CCNC(=O)O/N=C/c1csc([N+](=O)[O-])c1	.	.	.	32
COC(=O)C(C(=O)OC)c1ccc(NC(=O)c2cccc(Cl)c2)cc1	.	.	.	.
c1ccc2oc(C3=NNC(=NC4CC4)SC3)cc2c1	41	.	.	.
O=C(N/N=C/c1ccc(Cl)cc1)c1n[nH]c2c1CCCC2	40.9	.	.	82.6
COc1ccccc1CNC(=O)COC(=O)Cc1c(F)cccc1Cl	.	.	.	.
COc1ccc(C(=O)/C=C/Sc2nc3ccccc3o2)cc1	50.6	.	.	134.6
Cn1c(=O)c(C(=O)COC(=O)c2cc(-c3ccco3)nc3ccccc23)c(N)n(CC2CC2)c1=O	21.9	.	?	.
COc1cc(CNCCc2ccc(F)cc2)ccc1OCc1ccc(Cl)nc1	.	.	.	.
Cc1cc(C)cc(NC(=O)COC(=O)Cn2cnc3c2c(=O)n(C)c(=O)n3C)c1	/	.	/	/
COc1ccc(OCCC(=O)OCC(=O)NCCC2=CCCCC2)cc1	.	.	/	.
COc1ccc(C(=O)Cc2ccc(OC)c(OC)c2)cc1	55.6	.	.	53.1
CC(NC1c2ccccc2-c2ccccc21)c1ccccc1 (stereo not given)	.	.	.	.
N/C(=N\OC(=O)CC1CCCCC1)c1cccc(Br)c1	44.4	.	.	55.3
COc1ccc(CC(=O)Nc2ccc(-c3cn4ccccc4n3)cc2)cc1OC	.	.	.	.
Cc1c(C)n(-c2ccccc2)c2ncnc(NCCCN(C)C)c12	.	.	.	.
O=C(N/N=C/c1ccccn1)c1cc([N+](=O)[O-])cc([N+](=O)[O-])c1	.	.	/	.
O=C(c1cc(Cl)nc2ccccc12)N1CCN(S(=O)(=O)c2ccccc2[N+](=O)[O-])CC1	.	.	.	.
CC(=O)c1cccc(NC(=O)c2cc(-c3ccco3)on2)c1	35.2	.	.	96.9
Cc1[nH]n(-c2ccccc2)c(=O)c1C=NCCc1ccccc1	20.9	.	.	65.8
COc1ccccc1/C=C/C(=O)Nc1ccc2c(c1)CCC2	35	.	.	34
Cc1cc2nc(-c3ccc(SCC(=O)N4CCc5ccccc54)nc3)[nH]c2cc1C	42.6	.	.	.
COC(=O)c1sccc1NC(=O)NC1CCCCC1	47	.	/	.
Cc1ccc(/C=C2\SC(=S)N(CCCC(=O)NC3CCCC3)C2=O)cc1	.	.	.	.
N/C(=N\OC(=O)CSc1ccccc1)c1cccc([N+](=O)[O-])c1	32.7	.	.	.
COc1ccnc(Oc2ccc3ccccc3c2)c1C#N	61	.	?	60
SMILES	CHX counter	SARS PLpro yeast	NS1 inh	Shiga toxin inh
Cn1c(=S)[nH]c2sc3c(c2c1=O)CCC(C(C)(C)C)C3 (stereo not given)	.	.	.	.
COCc1ccc(C(=O)NC2CCCc3c2cnn3-c2ccc(C)c(C)c2)o1 (stereo not given)	26	.	.	.
Cc1ccnc(NC(=O)/C=C/c2ccccc2Cl)c1	58.6	.	.	+
O=C(/C=C/c1ccccc1Br)c1ccc2c(c1)OCO2	36	.	.	112
O=C(NC(=S)N(Cc1ccccc1)c1ccccn1)C1CC1	13	.	.	.
COc1cc(C(=O)OCC(=O)NCCN2C(=O)CSC2=O)ccc1OCc1c(C)noc1C	.	.	/	.
CC(=O)NS(=O)(=O)c1ccc(NC(=O)CSc2ccccc2)cc1	.	.	.	.
Cn1c2ccccc2c2cc(C(=O)N3CCN(CCO)CC3)sc21	14	.	.	.
O=C(/C=C\c1ccccc1[N+](=O)[O-])Nc1ccccc1	39.4	.	/	51.8
O=C(/C=C\NCC(=O)c1ccccc1)c1ccc2ccccc2c1	12	.	.	52
CCOc1ccc(NC(=O)c2cc3ccccc3cc2OC)cc1	36	.	.	60
Cc1cccc(NC(=O)CN2C(=O)N/C(=C\c3ccc(N4CCOCC4)cc3)C2=O)c1	39	.	.	68
O=C(NC1CCCC1)C(c1ccc(F)cc1)N(Cc1ccc(F)cc1)C(=O)CCl (stereo not given)	.	.	.	.
COc1ccccc1CNC(=O)c1cc2ccccc2oc1=O	.	.	.	.
O=C(Nc1ccc2sccc2c1)c1ccc(Cl)s1	33.4	.	.	39.2
O=C(Cc1ccccc1)Nc1sc2c(c1C(=O)Nc1cccc(Cl)c1)CCCC2	.	/	/	.
CC(C)C(=O)Nc1cccnc1	.	.	.	.
Cn1c(=NC(=O)CCl)sc2ccccc21	28.4	.	.	.
CCc1ccc(OCC(=O)Nc2ccncc2)cc1	.	.	.	/
O=C1CSC(c2ccccc2[N+](=O)[O-])N1c1cccc(F)c1 (stereo not given)	.	.	/	.
CSc1ccccc1NC(=O)c1cc(C(C)C)on1	50.3	.	.	116.8
Cc1ccc(NC(=O)c2c(Cl)n(C)c3ccccc23)cc1	30	.	.	.
c1ccc(Nc2ncnc3c2oc2ccccc23)cc1	66	/	.	121
COc1ccc(/C=C/C(=O)N[C@@H](C)C(=O)O)cc1	.	.	.	.
CC1CCCN(C(=O)Cn2nnc(-c3ccccc3F)n2)C1 (stereo not given)	39	.	.	49
SMILES	CHX counter	SARS PLpro yeast	NS1 inh	Shiga toxin inh
CCc1nc(Nc2ccc(N3CCN(C(C)=O)CC3)cc2)c2oc3ccccc3c2n1	18	.	.	.
CCN1CCN(C(=O)C2CCN(S(=O)(=O)c3ccc4c(c3)NC(=O)C(C)S4)CC2)CC1 (stereo not given)	.	.	.	.
COC(=O)C1=C[C@@H](C(=O)OC)C2C3=C(C(=O)[C@@]2(C)NC(=O)c2ccccc2)[C@H](C)[C@@H]2C(=O)N(C)C(=O)[C@@H]2[C@@H]3C1 (stereo not given in full)	.	/	/	.
O=C(N/N=C/c1ccsc1)c1c[nH]c2ccccc12	47	.	.	67
OC[C@@H]1O[C@H](n2cnc3c(/C=C(\O)c4ccccc4)ncnc32)[C@H](O)[C@@H]1O	/	/	.	/
N#C/C(=C\c1c(N2CCN(c3ccccc3)CC2)nc2ccccn2c1=O)C(N)=O	28	.	.	50
COc1ccccc1-c1cc(C(=O)NN)[nH]n1	.	.	?	.
CCOc1cccc(C(=O)Nc2cccc(NC(=O)c3ccco3)c2)c1	25	.	/	.
CCc1ccc(NC(=O)[C@@H](NC(=O)[C@@H]2Cc3ccccc3CN2)C(C)CC)cc1 (stereo not given in full)	16	.	.	.
Cc1occc1C(=O)N/N=C/C1=C(N2CCOCC2)C(=C\c2ccc(Cl)cc2Cl)/CC1	16.0	.	.	+
Cc1ccc(N2CCN(C(=O)N3CCCC3)CC2)cc1C	.	.	.	.
CCOC(=O)C1(Cc2ccc(OC)cc2)CCN(C(=O)CCc2cnccn2)CC1	14	.	.	.
COc1ccc(CNS(=O)(=O)c2ccc3c(c2)CC(C)N3C(=O)C2CC2)cc1 (stereo not given)	.	.	.	.
CC(Sc1ccccn1)C(=O)Nc1ccccc1 (stereo not given)	40.4	.	.	76.5
CC(C)(CO)NC(=O)c1ccc2nc(Cc3cccc(Cl)c3)oc2c1	26	.	.	26
Cc1ccccc1OCc1nnc(SCC(=O)O)n1-c1ccccc1	.	.	.	/
COC(=O)c1sccc1NC(=O)c1ccc(C)o1	.	.	.	.
Clc1cccc(Oc2cnc3ccccc3n2)c1	22	.	.	.
Cc1ccc(NC(=O)C2CCCN(S(=O)(=O)c3c(C)noc3C)C2)c(Br)c1 (stereo not given)	.	.	.	.
Cc1cccc(-c2noc(CCCC(=O)N3CCOCC3)n2)c1	11.4	.	.	.
O=C(Nc1ccc(NC(=O)C2CCCCC2)nc1)c1cccc(F)c1	.	.	.	.
CCCn1c(=O)[nH]c(=O)c2c(C(=O)OCC)cc(-c3cccs3)nc21	31	.	/	44

From PubChem BioAssay
